# D2 PAM-1: Beta-Arrestin HTS for Positive Allosteric Modulators of the Human D2 Dopamine Receptor: Potentiators; D(2) dopamine receptor (Homo sapiens), P14416; DiscoveRx D2 beta-arrestin cells, luminescence, 90 min; 100% = 57 uM dopamine signal; potentiation, % (no concentration beside the values); actives 0.23% (n = 360,000); in the data active = potentiation above about 50%
# Target sequence (P14416 whole entry, looked up): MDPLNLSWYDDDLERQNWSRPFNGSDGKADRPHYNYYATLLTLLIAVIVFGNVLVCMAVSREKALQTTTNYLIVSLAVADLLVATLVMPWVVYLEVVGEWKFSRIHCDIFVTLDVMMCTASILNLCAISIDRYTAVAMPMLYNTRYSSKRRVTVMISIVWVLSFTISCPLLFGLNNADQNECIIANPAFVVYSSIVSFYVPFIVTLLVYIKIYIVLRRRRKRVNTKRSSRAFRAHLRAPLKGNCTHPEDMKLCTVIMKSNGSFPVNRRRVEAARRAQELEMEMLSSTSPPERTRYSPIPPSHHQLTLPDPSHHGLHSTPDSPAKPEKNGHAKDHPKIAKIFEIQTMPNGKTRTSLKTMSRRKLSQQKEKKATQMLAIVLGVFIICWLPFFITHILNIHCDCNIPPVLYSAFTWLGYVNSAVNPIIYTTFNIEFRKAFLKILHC
#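 D2 cells co-treated with compound plus 50 nM dopamine (EC20) for 90 min at 37 deg C to detect potentiation. Beta-arrestin recruitment was read as enzyme-fragment luminescence after 1 h at ambient temperature. Full response was set by 57 uM dopamine.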
# D2 PAM-2: HTS Assay for Positive Allosteric Modulators of the Human D2 Dopamine Receptor: Primary Screen for Potentiators; HEK293 T-REx D2, calcium flux, EC20 dopamine potentiation; potentiation, % at 10 µM; actives 0.34% (n = 340,000); AID 485347, 2010;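 active = potentiation over 3 SD above the plate norm, cut at about 30% in these data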; note: 0% is about no effect
#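 Tetracycline-induced HEK293 T-REx cells force-coupled to calcium signalling expressed D2; compounds were pin-added after a 10 s baseline, read kinetically 180 s, then an EC20 dopamine challenge followed with a further 180 s calcium read.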
# D2 ag-1: HTS Assay for Allosteric Agonists of the Human D2 Dopamine Receptor: Primary Screen for Agonists; D(2) dopamine receptor (Homo sapiens), P14416; HEK293 T-REx D2 cells, calcium flux agonist mode; activation, % at 2 µM; actives 0.53% (n = 340,000);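 active = activation over 3 SD above normal in the single-dose calcium agonist read, cut at about 30% in these data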; note: 0% is about no effect
#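 Agonism is scored from calcium flux in a force-coupled, inducible HEK293 cell line expressing D2, read kinetically for 180 s after compound addition against dopamine controls.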
# D2 ag-2: Beta-Arrestin HTS for Positive Allosteric Modulators of the Human D2 Dopamine Receptor: Agonists; D(2) dopamine receptor (Homo sapiens), P14416; DiscoveRx PathHunter D2 beta-arrestin, luminescence, 90 min; 100% = 57 uM dopamine signal; activation, % (concentration not given with the values); actives 0.084% (n = 360,000); in the data active = activation above about 40%
#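 DiscoveRx PathHunter D2 beta-arrestin cells (2,100/well) attached overnight, then compound-stimulated 90 min at 37 C in HBSS/10 mM HEPES/0.1% Tween-20 buffer; beta-galactosidase complementation read by luminescence after 1 h at ambient temperature. Dopamine 57 uM final (EC100) as control.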
# D2 antag: HTS Assay for Allosteric Antagonists of the Human D2 Dopamine Receptor: Primary Screen for Antagonists | actives 2% (n = 340,000) | D(2) dopamine receptor (Homo sapiens), P14416 | inhibition, % at 10 µM | HEK293 TREx D2 cells, calcium flux, dopamine EC80; in the data active = inhibition above about 30%; inactive = below that, where a call was filed; note: 0% is about no effect
#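 HEK293 T-REx D2 cells, tet-induced, calcium dye no-wash. Cpd pintool add, 180 s kinetic, then EC80 DA, 180 s kinetic. Ca flux read.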
# Starred values were filed as active, the others as inactive; ? = inconclusive; . = not tested or not shown. Rows were chosen to be rich in hits. Some 2.4% of all compounds tested hit in one or more screens of this group.
SMILES,D2 PAM-1,D2 PAM-2,D2 ag-1,D2 ag-2,D2 antag
O=C1c2ccccc2C(=O)N1CC1c2ccccc2CCN1S(=O)(=O)c1cnc[nH]1 (stereo not drawn),21,-4,1,1,46*
CC1CCN(C(=O)Cn2cnc3c2c(=O)n(C)c(=O)n3C)c2ccccc2S1 (stereo not drawn),-4,1,1,-6,45*
COc1cccc(-c2c(C(=O)N/N=C(\C)c3ccco3)nnn2-c2nonc2N)c1,-10,9,9,-2,9
CCCSc1nnc2c(n1)OC(c1sccc1C)Nc1ccccc1-2 (stereo not drawn),.,10,-2,.,.
CC1CN(C(=O)N2CCC(C(=O)NCCCc3ccccc3)CC2)c2cc(Cl)ccc2O1 (stereo not drawn),.,0,1,.,.
Brc1ccc(C2=Nc3cccc4cccc(c34)N2)o1,84*,4,1,?,-10
COc1cccc(NC(=O)CSc2nc3c(c(-c4ccco4)c2C#N)CCCC3)c1,5,42*,-1,4,14
COC(=O)COc1ccc2c(=O)c(Oc3ccccc3)c(C)oc2c1,-10,37*,0,-2,-10
Cc1cc(=O)oc2cc(OC(C)C(=O)NC3CCCC3)ccc12 (stereo not drawn),-5,-16,1,5,2
COc1ccc(-c2cc(C(=O)NC(C)c3ccccc3)c3cc(C(C)C)ccc3n2)cc1 (stereo not drawn),.,0,0,.,.
COc1ccc(N2CCN(C(c3cccs3)C(C)NC(=O)C(=O)N3CCOCC3)CC2)cc1 (stereo not drawn),1,-4,-1,-1,-15
Cc1cc(C)cc(OCc2nnc(SCC(=O)N3CCCCC3)o2)c1,-2,44*,-1,-2,-4
OCCN(Cc1nc(-c2ccc3c(c2)OCO3)no1)Cc1cccs1,-12,-15,1,-5,39*
CCOc1ccccc1NC(=O)Nc1cc(S(=O)(=O)N(C)C)ccc1C,-22,.,.,-4,.
Cc1ccccc1NC(=O)NCCCN1CCN(c2ccccc2F)CC1,.,-23,.,.,.
CCOC(=O)N1CCC(N2CCCC(C(=O)c3cc(C)c(OC)c(C)c3)C2)CC1 (stereo not drawn),-6,.,.,-2,.
CCOC(=O)C1CCCN(S(=O)(=O)c2cc3c4c(c2)CCN4C(=O)CC3)C1 (stereo not drawn),-2,16,0,?,-6
CCc1ccc(CNC(=O)C2COc3ccccc3C2)cc1 (stereo not drawn),.,16,0,.,.
O=S(=O)(c1ccccc1)N1CCN(C(=S)NCCc2ccccc2)CC1,-2,-3,0,-4,38*
O=C(CSc1nc(C2CC2)nc2ccccc12)N1c2ccccc2Sc2ccc(C(F)(F)F)cc21,60*,-9,1,4,4
COc1ccccc1CNCC(=O)Nc1cc(S(=O)(=O)N2CCCCC2)ccc1C,-8,.,.,?,.
CC(O)CNCCCOc1cccc(C(F)(F)F)c1 (stereo not drawn),-17,-26,-1,-1,34*
Cc1cc(C)n(-c2nc(C)nc(NCc3ccccc3)n2)n1,-43,1,3,-4,7
CCOC(=O)c1cc2c(=O)n3ccccc3nc2n(CC2CCCO2)c1=NC(=O)c1ccccc1C (stereo not drawn),.,-8,0,.,.
CCOc1ccc(C(=O)c2oc3ccccc3c2NC(=O)Cc2coc3cc(C)cc(C)c23)cc1,.,18,-1,.,.
SMILES,D2 PAM-1,D2 PAM-2,D2 ag-1,D2 ag-2,D2 antag
COc1ccc(/C=C/C(=O)Nc2ccccc2)cc1OC,-6,-12,-9,-3,30*
O=C1Nc2ccccc2Nc2ccccc21,-7,26,1,-2,-8
Cc1ccc(/C=C/c2onc(C)c2S(=O)(=O)N2CCC(C(=O)N3CCCCC3)CC2)cc1,0,-14,-1,-4,34*
O=C1C=C(c2ccccc2)C[C@H](c2cccs2)[C@H]1n1nnc([N+](=O)[O-])n1,58*,-1,.,13,.
COC(C[C@H]1O[C@@H]1[C@@H](O)[C@H](C)OCc1ccccc1)OC,-1,8,0,-1,36*
O=C(NNC(=S)Nc1cccc(C(F)(F)F)c1)c1ccncc1,-27,.,.,-5,.
CCn1cc(CN2CCC(C(=O)Nc3ccc(Oc4cccnc4)cc3)CC2)cn1,17,-6,-3,-4,31*
O=C(C1CCC1)N1CCCc2cc(S(=O)(=O)N3CCN(c4cccc(Cl)c4)CC3)ccc21,.,-5,1,.,.
COc1ccc(S(=O)(=O)n2nc(-c3cc(OC)c(OC)c(OC)c3)cc2N)cc1OC,-1,3,0,-2,1
O=C(CN(CC1CCCO1)C(=O)CNS(=O)(=O)c1ccc(F)cc1)NCc1ccc(F)cc1 (stereo not drawn),-3,5,0,-1,37*
CC(=O)Nc1ccccc1OCc1cc(=O)n2c3c(sc2n1)CCCC3,.,6,-1,.,.
O=C(CSc1nccn1C1CCCC1)Nc1ccccc1,.,-4,0,.,.
Cc1nn2c(=O)cc(CSc3nc4ccccc4[nH]3)nc2s1,-4,15,1,-1,39*
C/C(=C\C(=O)c1ccccc1)Nc1ccc(O)cc1,56*,-5,-1,?,-10
Cc1ccc(OCCn2c(C3CC(=O)N(Cc4ccc(F)cc4)C3)nc3ccccc32)c(C)c1 (stereo not drawn),.,9,.,.,.
COc1ccc(-c2nc3c4ccccc4ccn3c2Cc2ccccc2C(F)(F)F)cc1OC,-6,.,.,-7,.
CCOc1ccc(NC(=O)N2CCOc3ccccc32)cc1,.,5,0,.,.
CCC(C(=O)Nc1ccc2c(c1)OCCO2)n1nnc2ccccc2c1=O (stereo not drawn),11,-8,0,-2,9
CCCCCCn1c(COc2ccccc2F)nnc1SCC(=O)c1c(N)n(C)c(=O)n(C)c1=O,.,32*,-1,.,-7
COc1ccc(NC(=O)N2CCCC(C(=O)NC(C)C)C2)cc1 (stereo not drawn),4,-3,0,-1,33*
Cc1cc(C)nc(NC(C)(C)C(=O)O)n1,-6,-17,-1,2,32*
N/C(=N\OC(=O)c1cccs1)c1cccc([N+](=O)[O-])c1,69*,4,1,42*,-7
COc1cccc(Nc2nc(=O)[nH]nc2C)c1,-3,.,-1,-2,34*
Cc1ccc(N2CC(C(=O)N3CCC(c4nc5ccccc5[nH]4)CC3)CC2=O)cc1C (stereo not drawn),-7,-11,0,1,34*
